Among all 66,000 compounds or so, about 960 (1.5%) showed an effect of 50% or more. What follows is part of a selection rich in strong results, with near analogues and random picks from the rest.

The text below walks through data of ChEMBL document CHEMBL3988442, “University of Dundee, Small-Polar-MMV Screening Library” (2021).

In this experiment the test system is Trypanosoma brucei. The experiment can be described thus: Trypanosoma brucei 72 hour study. The format is functional, organism-based. Also noted: scale not given: in the data most compounds retested in dose-response had high values.

As for `Cl.Cl.Cn1cc(C(=O)NCc2cncc3c2CCN(CC2CC2)C3)cn1`, for the setting “30.3 µM, […]”, the “Percent Effect” value is recorded as -27.13%.

For the molecule `CN(Cc1ccncc1)C(CO)c1cccc(F)c1` (stereo not drawn), the “Percent Effect” value (30 µM, 30.03 µM) was -28.86%. For the molecule `O=C(Nc1ccc2c(c1)C(=O)NC2)c1ccc(S(=O)(=O)C(F)(F)F)cc1`, the “Percent Effect” value (30.3 µM, […]) is reported as 11.83%.

Turning to `Cc1[nH]c2ccccc2c1-c1ccnc(N[C@H](CO)CC(C)C)n1`, where the note is “30.3 µM, […]”, the “Percent Effect” value stood at 57.39%. Same read-out and setting: the same measure for `Cc1[nH]c2ccccc2c1-c1ccnc(N[C@@H](C)CO)n1`: 24.23%.

As to `Cc1[nH]c2ccccc2c1-c1ccnc(N[C@@H](CO)C(C)C)n1`, for the setting “30.3 µM, […]”, the “Percent Effect” value amounted to 11.27%.

`CC(C)c1[nH]c2ncccc2c1CN1CCOCC1.Cl`: the “Percent Effect” value (30.3 µM, […]) is -24.02%.

Take `CN(C)CCN1CCOCC2(C1)CN(Cc1ccsc1)CCO2.O=C(O)C(F)(F)F.O=C(O)C(F)(F)F.O=C(O)C(F)(F)F` (stereo not drawn): for the setting “30 µM, 30.03 µM”, the “Percent Effect” value was 38.01%.

With `Cc1ccccc1N1CCN(c2ccncn2)C(C)C1` (stereo not drawn), the “Percent Effect” value (30 µM, 30.03 µM) stood at 96.97%.

Take `Cc1ccccc1N1CCN(c2cc(N(C)C)ncn2)C(C)C1` (stereo not drawn): the “Percent Effect” value (30 µM, 30.03 µM) is 6.135%. Still for that read-out and setting: then `Cc1ccc(N2CCN(c3ccccc3C)CC2C)nn1` (stereo not drawn), with -104.7%. In the case of `Cc1noc(C)c1-c1cccc(C2CN(CC(=O)N(C)C)CCO2)n1.O=CO` (stereo not drawn), the “Percent Effect” value (30.3 µM, […]) is on record as -10.64%. Still for that read-out and setting: the same measure for `Cc1nc(CN2CCC3(CCN(Cc4nccn4C)CC3)C2=O)cs1.O=C(O)C(F)(F)F.O=C(O)C(F)(F)F`: -13.64%; for `O=C(O)C(F)(F)F.O=C1C[C@H]2[C@@H](CCN2C(=O)Cc2ccccc2)N1Cc1cccnc1`: -5.465%; for `O=C(O)C(F)(F)F.O=C([C@H]1CCCO1)N1CCOC2(CCCN(c3ncccc3F)C2)C1` (stereo partly drawn): 1.881%. Same read-out and setting: then `Fc1cccc(CN2CCC(c3n[nH]c4ncccc34)CC2)c1F`, with 18.42%. Consider `Fc1ccc(F)c(CN2CCC(c3n[nH]c4ncccc34)CC2)c1.O=C(O)CC(O)(CC(=O)O)C(=O)O`, for which the “Percent Effect” value (30.3 µM, […]) is 65.45%. As to `O=C(O)CC(O)(CC(=O)O)C(=O)O.c1cnc2[nH]nc(C3CCN(Cc4ccsc4)CC3)c2c1`, the “Percent Effect” value (30.3 µM, […]) is -1.78%. Consider `Cc1ccccc1OC1CCN(CC(=O)Nc2c(C)nn(C)c2C)CC1`, for which the “Percent Effect” value (30.3 µM, […]) is given as 11.58%. As to `COCCC(=O)N1CC2(CCN(Cc3ccoc3)C2)C1`, the “Percent Effect” value (30 µM, 30.03 µM) was -24.51%. Same read-out and setting: the same measure for `Fc1cccc(CN2CCOCC3(CCN(C4CCOCC4)C3)C2)c1.O=C(O)C(F)(F)F.O=C(O)C(F)(F)F` (stereo not drawn): 30.04%. The same measure, in the same setting: then `Cc1noc(C)c1CN1Cc2nccn2CC(CN2CCOCC2)C1.O=C(O)C(F)(F)F.O=C(O)C(F)(F)F` (stereo not drawn), with 27.27%. Turning to `O=C(O)C(F)(F)F.O=C(O)C(F)(F)F.c1ccc(CN2CCOCC3(CCN(C4CCOCC4)C3)C2)cc1` (stereo not drawn), under “30.3 µM, […]”, the “Percent Effect” value was -34.62%. For `Cc1cccc(CN2Cc3nccn3CC(CN3CCOCC3)C2)c1.O=C(O)C(F)(F)F.O=C(O)C(F)(F)F` (stereo not drawn), the “Percent Effect” value (30 µM, 30.03 µM) worked out at 58.02%. On the same count and under the same terms, the same measure for `Cc1cccc(CN2CCOCC3(CCN(C4CCOCC4)C3)C2)c1.O=C(O)C(F)(F)F.O=C(O)C(F)(F)F` (stereo not drawn): 52.28%; for `Fc1ccc(CN2Cc3nccn3CC(CN3CCOCC3)C2)cc1.O=C(O)C(F)(F)F.O=C(O)C(F)(F)F` (stereo not drawn): 39.42%; for `CCC(C(=O)Nc1ccc2c(C)n[nH]c2c1)N1CCCC1=O` (stereo not drawn): 6.301%. For `CCN1N=C(C(=O)N2CCCC(c3nc(C)cs3)C2)CCC1=O` (stereo not drawn), the “Percent Effect” value (30.3 µM, […]) is recorded as -15.61% and the “Percent Effect” value (10 mM, 10 mM as filed; unlikely as a test dose) was -12.74%. Take `O=C(C1CCOC1)N1CCN(CCn2cccn2)c2ncccc2C1.O=C(O)C(F)(F)F` (stereo not drawn): the “Percent Effect” value (30.3 µM, […]) is recorded as -86.89%. Turning to `O=C(O)C(F)(F)F.O=C(O)C(F)(F)F.O=C(O)C(F)(F)F.c1ccc(CO[C@H]2CO[C@@]3(CCCN(Cc4cccnc4)C3)C2)nc1`, the “Percent Effect” value (30 µM, 30.03 µM) is on record as -28.27%. As for `CN1CCN(C(=O)c2cc3sccc3n2Cc2ccccc2)CC1`, the “Percent Effect” value (30.3 µM, […]) is listed as 20.51%. Same read-out and setting: the same measure for `CN1CCN(C(=O)c2cc3sccc3n2Cc2ccc(Cl)cc2)CC1`: 99.49%; for `CN1CCN(C(=O)c2cc3sccc3n2Cc2ccccc2Cl)CC1`: 25.89%. Still for that read-out and setting: the same measure for `CC1CCCN(Cc2c(C3CC3)n(CC(=O)N(C)C)c3ncccc23)C1.Cl` (stereo not drawn): -32.63%. `N#CCCN(CC1CCCO1)C(=O)c1ccsc1` (stereo not drawn): the “Percent Effect” value (30.3 µM, […]) is 16.66% and the “Percent Effect” value (10 mM, 10 mM as filed; unlikely as a test dose) is reported as -43.52%. `O=C(CN(CC(O)c1ccc(F)cc1)C1CC1)NCc1cccs1` (stereo not drawn): the “Percent Effect” value (30 µM, 30.03 µM) is recorded as -22.68%. For `Cc1cnn(CC2CCCCN2Cc2nc(C)c3ccccc3n2)c1` (stereo not drawn), the “Percent Effect” value (30.3 µM, […]) is -8.505% and the “Percent Effect” value (10 mM, 10 mM as filed; unlikely as a test dose) is -58.92%. For the molecule `COc1ccc(F)cc1CN1CCCC1Cn1nc(C)nc1C` (stereo not drawn), where the note is “10 µM”, the “Percent Effect” value is -21.11%. For `Cc1nc(C)n(CC2CCCN2Cc2nc(C)c3ccccc3n2)n1` (stereo not drawn), the “Percent Effect” value is listed as -1.729% (10 µM) and 68.42% (30.3 µM, […]). Regarding `COc1ccc(C)cc1CN1CCCC1Cn1nc(C)nc1C` (stereo not drawn), under “30 µM, 30.03 µM”, the “Percent Effect” value is listed as 103.3%.

Take `Cc1cnn(CC2CCCN2Cc2nc(C)c3ccccc3n2)c1` (stereo not drawn): the “Percent Effect” value is 99.14% (30.3 µM, […]) and -68.59% (10 mM, 10 mM as filed; unlikely as a test dose).

As for `Cc1cc(CN2CCCC2c2noc(C3CC3)n2)c2ccccc2n1` (stereo not drawn), the “Percent Effect” value (30 µM, 30.03 µM) came out at 8.829%. Still for that read-out and setting: the same measure for `COc1c(C)cnc(CN2CCCC2c2noc(C3CC3)n2)c1C` (stereo not drawn): -15.93%. Same read-out and setting: the same measure for `COc1ccc(CN2CCCC2Cn2nc(C)nc2C)cc1F` (stereo not drawn): 13.69%; for `COc1ccc(C)cc1CN1CCCC1c1noc(C2CC2)n1` (stereo not drawn): 105.3%; for `Cc1nc(CN2CCCC2Cn2cccn2)nc2ccccc12` (stereo not drawn): -97.44%. Still for that read-out and setting: then `Cc1nc(C)n(CC2CCCN2Cc2nc(N)c3ccccc3n2)n1` (stereo not drawn), with -26.66%; and `Cc1nc(C)n(CC2CCCN2Cc2nc3ccccc3nc2C)n1` (stereo not drawn), with -3.332%.
